The values below come from PubChem BioAssay (NCATS).

Inconclusive results are not listed. A number with no mark means an inactive call. The source made the active and inactive calls. Calls come from the whole dose curve; as a rule, active = well fitted inhibition curve with a large enough effect; inconclusive = small, poorly fitted or top-dose-only effect; inactive = flat fitted curve, though single readings scatter.
Potency is the fitted concentration of half-maximal effect.

In the test the test system is Zika virus NS2B-NS3 protease (linked construct). The experiment in a line: Confirmatory screen NINDS AMC qHTS for Zika virus inhibitors (AID 1347152).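 For activity change, negative = inhibition: AMC fluorescence gain from cleaved Bz-Nle-KRR-AMC substrate over 15 min; top concentration of the series differs between compounds; 0% = no-inhibitor control and -100% = no-enzyme control.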 Note: nearly all actives have a fitted effect of over 70% in size. The settings on record: Purified linked NS2B-NS3, AMC substrate fluorescence; series mostly up to 56.6 µM; activity change, negative = inhibition: at the top concentration. The essentials:
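Concentration-response confirmation used the NINDS linked protease (NS2B hydrophilic domain joined to NS3 protease domain), 1 nM, with a 15-min compound preincubation. Substrate, Nle-KRR-AMC at 10 microM, was read by UV fluorescence before and after 15 min.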
`CCOc1ccc(-c2ccc(Cn3c(CC(C)(C)C(=O)O)c(SC(C)(C)C)c4cc(OCc5ccc(C)cn5)ccc43)cc2)cn1`: the Potency is 7.84 µM (active).

With `CC(C)(O)C1CC=C(C(=O)OCC2OC(Oc3c(O)cc(C(=O)O)cc3O)C(O)C(O)C2O)CC1` (centres undefined), the “activity change, negative = inhibition” value is -0.585%.

`COc1cccc(-n2nc(C(=O)O)cc2-c2ccc(C3CCCCC3)c(Cl)c2)c1`: the Potency is 13.9 µM (active).

As to `O=C(O)c1ccc(CCCc2ccc(OCCc3ccc(F)cc3)cc2)o1`, the Potency is 44.1 µM (active).

For the compound `O=C(/C=C/c1c(C(=O)O)[nH]c2cc(Cl)cc(Cl)c12)Nc1ccccc1`, the Potency was 44.1 µM (active).

With `CC(C)C(=O)c1cn(CC(=O)COc2ccc(Oc3ccccc3)cc2)c2ccc(C(=O)O)cc12`, the Potency was 44.1 µM (active).

Regarding `O=C(O)c1cnn(-c2nc3cc(OC(F)(F)F)c(Cl)cc3[nH]2)c1`, the Potency is 40.3 µM (active).

For the compound `CC(=O)O[C@@H]1C[C@]2(C)[C@@]3(CCC4[C@@]5(C)CC[C@H](O[C@@H]6O[C@H](C(=O)O)[C@@H](O)[C@H](O[C@@H]7O[C@H](CO)[C@H](O)[C@H](O)[C@H]7O[C@@H]7O[C@@H](C)[C@H](O)[C@@H](O)[C@H]7O[C@@H]7OC[C@](O)(CO)[C@H]7O)[C@H]6O[C@@H]6O[C@H](CO)[C@H](O)[C@H](O)[C@H]6O)C(C)(C)C5CC[C@]42C)O[C@@H](O)[C@]12C3CC(C)(C)[C@@H](OC(=O)/C=C/c1ccc(O)c(O)c1)[C@@H]2OC(=O)/C=C/c1ccccc1` (some centres undefined), the Potency is 10.5 µM (active).

On to `N#CC1C(=O)Nc2scc(-c3ccc(-c4ccccc4O)cc3)c2C1=O` (centres undefined), for which the Potency was 22.1 µM (active).
